Here are results for nine compounds from ChEMBL document CHEMBL3988442, “University of Dundee, Small-Polar-MMV Screening Library” (2021).

Design in all cases: scale not given: direction of the effect not stated beside the values
The target in assay [1] is Protein translocase subunit SecA (Escherichia coli (strain K12)) (UniProt P10408). As to the kind of experiment: Assay to Identify E. coli SecA ATPase Inhibitors. It is filed as functional. The settings on record: 30 µM.
In assay [2] the target is T1, Ubiquitin-activating enzyme e1, putative (Leishmania donovani (strain BPK282A1)) (UniProt E9BSI1).
T1 sequence (whole entry): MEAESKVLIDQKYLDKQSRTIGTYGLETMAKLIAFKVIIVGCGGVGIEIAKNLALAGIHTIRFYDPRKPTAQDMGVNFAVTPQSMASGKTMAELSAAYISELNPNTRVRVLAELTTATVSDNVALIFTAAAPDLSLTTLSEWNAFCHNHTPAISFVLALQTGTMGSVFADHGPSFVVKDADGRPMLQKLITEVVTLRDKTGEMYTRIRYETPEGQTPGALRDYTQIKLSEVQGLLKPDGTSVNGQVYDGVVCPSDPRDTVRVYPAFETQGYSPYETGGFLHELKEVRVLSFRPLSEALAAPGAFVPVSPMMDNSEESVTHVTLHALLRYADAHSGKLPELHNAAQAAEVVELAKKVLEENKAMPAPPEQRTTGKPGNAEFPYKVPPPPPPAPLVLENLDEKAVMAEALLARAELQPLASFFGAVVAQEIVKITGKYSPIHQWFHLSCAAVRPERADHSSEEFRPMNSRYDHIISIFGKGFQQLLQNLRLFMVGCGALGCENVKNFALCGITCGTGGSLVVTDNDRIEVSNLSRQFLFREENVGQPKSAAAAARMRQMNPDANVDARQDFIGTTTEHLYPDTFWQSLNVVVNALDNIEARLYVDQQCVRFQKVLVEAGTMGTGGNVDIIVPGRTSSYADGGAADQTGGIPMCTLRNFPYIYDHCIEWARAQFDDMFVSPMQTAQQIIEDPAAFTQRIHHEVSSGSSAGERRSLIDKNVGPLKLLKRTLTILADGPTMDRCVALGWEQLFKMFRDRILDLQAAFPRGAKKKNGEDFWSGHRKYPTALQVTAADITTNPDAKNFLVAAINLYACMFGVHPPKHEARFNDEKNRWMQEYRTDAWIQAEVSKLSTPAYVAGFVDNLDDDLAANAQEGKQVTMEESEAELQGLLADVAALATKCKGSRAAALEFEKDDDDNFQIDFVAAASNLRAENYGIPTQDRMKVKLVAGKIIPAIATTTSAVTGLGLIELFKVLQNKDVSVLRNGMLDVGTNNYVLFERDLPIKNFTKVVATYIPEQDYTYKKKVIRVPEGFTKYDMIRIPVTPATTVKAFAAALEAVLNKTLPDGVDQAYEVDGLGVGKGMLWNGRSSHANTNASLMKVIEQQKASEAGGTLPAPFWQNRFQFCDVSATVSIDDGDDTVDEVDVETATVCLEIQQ
As to the kind of experiment: Leishmania donovani Ubiquitin Activating Enzyme (LdE1). In kind it is functional. The settings on record: 30 µM.

In assay [3] the target is AMP-activated protein kinase, AMPK (Homo sapiens) (UniProt P54646+O43741+P54619+Q9UGJ0+Q9Y478+Q13131+Q9UGI9). As to the kind of experiment: AMP-dependent Kinase enzyme assay. An in vitro enzyme assay that detects ADP turnover that is directly proportional to AMPK activity. This uses naive AMPK that is activated during the assay with MK-8722. In kind it is functional. The settings on record: 30 µM.

The target of assay [4] is Sialic acid-binding Ig-like lectin 9 (Homo sapiens) (UniProt Q9Y336). Description: Hs-Siglec9 ALPHAscreen SOP 20170721. The settings on record: 10 µM. Background: In Alpha technology, singlet oxygen from a donor bead excites a nearby acceptor bead.
Assay [5] has as its system Trypanosoma cruzi. As to the kind of experiment: Trypanosoma cruzi phosphomannomutase and mannose-1-phosphate guanylyltransferase assay. It is filed as functional. The settings on record: 10 µM.
Assay [6] addresses T2, Arginase-2, mitochondrial (Homo sapiens) (UniProt P78540).
T2 sequence (whole entry): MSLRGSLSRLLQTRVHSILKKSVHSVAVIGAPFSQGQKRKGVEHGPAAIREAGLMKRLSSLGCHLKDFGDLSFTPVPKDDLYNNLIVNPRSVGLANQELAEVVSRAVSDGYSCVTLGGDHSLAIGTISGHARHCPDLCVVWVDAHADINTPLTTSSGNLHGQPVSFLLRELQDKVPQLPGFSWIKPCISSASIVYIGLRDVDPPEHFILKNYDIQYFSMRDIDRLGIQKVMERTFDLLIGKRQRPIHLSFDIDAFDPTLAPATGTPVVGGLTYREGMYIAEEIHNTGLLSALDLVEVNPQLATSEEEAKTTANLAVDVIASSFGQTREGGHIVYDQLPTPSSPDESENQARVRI
Description: in vitro enzyme assay to detect the production of urea directly proportional to the activity of Arginase II. Note: in the data most compounds retested in dose-response had high values. In kind it is functional. The settings on record: 33.3 µM.

Assay [7] deals with T3, Proteasome subunit beta (Trypanosoma cruzi) (UniProt O96673).
T3 sequence (whole entry): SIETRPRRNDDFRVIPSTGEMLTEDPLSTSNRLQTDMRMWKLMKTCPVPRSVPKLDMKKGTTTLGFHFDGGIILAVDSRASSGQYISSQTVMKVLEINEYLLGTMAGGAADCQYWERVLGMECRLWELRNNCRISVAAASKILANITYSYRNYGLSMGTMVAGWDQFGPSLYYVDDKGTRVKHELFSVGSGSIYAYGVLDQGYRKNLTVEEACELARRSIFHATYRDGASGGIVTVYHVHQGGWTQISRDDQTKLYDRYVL
Description: Trypanosoma cruzi proteasome chymotrypsin-like activity (TcProtChymo) assay. Note: in the data most compounds retested in dose-response had high values. In kind it is functional. The settings on record: 9.37 µM.

For assay [8], the species on record is Homo sapiens. As to the kind of experiment: To identify inhibition of the IFN signalling (Jak-Stat) pathway via expression of an eGFP reporter gene under the control of an IFN-stimulated response element (ISRE) containing MxA promoter. The settings on record: 30 µM. In kind it is functional.
Assay [9] concerns the target T4, Tyrosyl-tRNA synthetase, putative (Trypanosoma cruzi (strain CL Brener)) (UniProt Q4DSP6).
T4 sequence (whole entry): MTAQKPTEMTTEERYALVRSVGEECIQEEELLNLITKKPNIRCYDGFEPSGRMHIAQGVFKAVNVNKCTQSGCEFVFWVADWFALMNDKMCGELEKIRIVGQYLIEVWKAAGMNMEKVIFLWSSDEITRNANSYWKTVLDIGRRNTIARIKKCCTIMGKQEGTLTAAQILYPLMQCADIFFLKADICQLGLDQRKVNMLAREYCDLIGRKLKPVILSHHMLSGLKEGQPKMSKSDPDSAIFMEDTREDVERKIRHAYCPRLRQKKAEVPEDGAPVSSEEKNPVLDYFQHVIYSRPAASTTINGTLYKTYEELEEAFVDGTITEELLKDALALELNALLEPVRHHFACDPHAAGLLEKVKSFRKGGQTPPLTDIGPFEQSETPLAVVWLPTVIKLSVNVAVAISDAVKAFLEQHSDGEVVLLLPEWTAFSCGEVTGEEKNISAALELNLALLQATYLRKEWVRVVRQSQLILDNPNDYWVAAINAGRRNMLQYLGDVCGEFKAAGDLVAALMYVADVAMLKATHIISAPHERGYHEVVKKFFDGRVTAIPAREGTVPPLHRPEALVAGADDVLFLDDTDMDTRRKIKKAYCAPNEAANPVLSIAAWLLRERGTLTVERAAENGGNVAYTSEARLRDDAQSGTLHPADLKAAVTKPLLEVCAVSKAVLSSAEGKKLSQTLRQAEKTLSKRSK
Description: Trypanosoma cruzi tyrosyl tRNA synthetase (TcYRS) _High Tyrosine SOP. Note: in the data most compounds retested in dose-response had high values. In kind it is functional. The settings on record: 30 µM.

Assay [10] concerns the target T4, Tyrosyl-tRNA synthetase, putative (Trypanosoma cruzi (strain CL Brener)). Description: Trypanosoma cruzi tyrosyl tRNA synthetase (TcYRS) SOP. It is filed as functional. The settings on record: 30 µM.
Assay [11] deals with Chromo domain-containing protein 1 (Saccharomyces cerevisiae (strain ATCC 204508 / S288c) (Baker's yeast)) (UniProt P32657). Description: ScCHD-1 Enzyme Inhibition Assay. Note: in the data most compounds retested in dose-response had high values. In kind it is functional. The settings on record: 30 µM.

For part of these data: Measured potencies and affinities stand elsewhere.

Sequence of Sialic acid-binding Ig-like lectin 9 (Homo sapiens) (Q9Y336 whole entry): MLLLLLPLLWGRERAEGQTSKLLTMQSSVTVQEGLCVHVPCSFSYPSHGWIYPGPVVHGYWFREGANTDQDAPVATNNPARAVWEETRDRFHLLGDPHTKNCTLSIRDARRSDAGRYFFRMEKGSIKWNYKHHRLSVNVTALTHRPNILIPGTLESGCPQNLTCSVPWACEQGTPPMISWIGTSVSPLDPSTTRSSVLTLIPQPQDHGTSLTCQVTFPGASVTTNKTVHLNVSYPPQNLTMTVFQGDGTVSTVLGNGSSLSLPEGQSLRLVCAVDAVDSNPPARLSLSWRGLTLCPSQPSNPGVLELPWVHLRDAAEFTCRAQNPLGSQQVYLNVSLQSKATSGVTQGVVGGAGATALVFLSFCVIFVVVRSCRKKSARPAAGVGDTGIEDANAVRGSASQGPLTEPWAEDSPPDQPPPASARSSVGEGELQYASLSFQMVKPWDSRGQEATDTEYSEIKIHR
Sequence of Protein translocase subunit SecA (Escherichia coli (strain K12)) (P10408 whole entry): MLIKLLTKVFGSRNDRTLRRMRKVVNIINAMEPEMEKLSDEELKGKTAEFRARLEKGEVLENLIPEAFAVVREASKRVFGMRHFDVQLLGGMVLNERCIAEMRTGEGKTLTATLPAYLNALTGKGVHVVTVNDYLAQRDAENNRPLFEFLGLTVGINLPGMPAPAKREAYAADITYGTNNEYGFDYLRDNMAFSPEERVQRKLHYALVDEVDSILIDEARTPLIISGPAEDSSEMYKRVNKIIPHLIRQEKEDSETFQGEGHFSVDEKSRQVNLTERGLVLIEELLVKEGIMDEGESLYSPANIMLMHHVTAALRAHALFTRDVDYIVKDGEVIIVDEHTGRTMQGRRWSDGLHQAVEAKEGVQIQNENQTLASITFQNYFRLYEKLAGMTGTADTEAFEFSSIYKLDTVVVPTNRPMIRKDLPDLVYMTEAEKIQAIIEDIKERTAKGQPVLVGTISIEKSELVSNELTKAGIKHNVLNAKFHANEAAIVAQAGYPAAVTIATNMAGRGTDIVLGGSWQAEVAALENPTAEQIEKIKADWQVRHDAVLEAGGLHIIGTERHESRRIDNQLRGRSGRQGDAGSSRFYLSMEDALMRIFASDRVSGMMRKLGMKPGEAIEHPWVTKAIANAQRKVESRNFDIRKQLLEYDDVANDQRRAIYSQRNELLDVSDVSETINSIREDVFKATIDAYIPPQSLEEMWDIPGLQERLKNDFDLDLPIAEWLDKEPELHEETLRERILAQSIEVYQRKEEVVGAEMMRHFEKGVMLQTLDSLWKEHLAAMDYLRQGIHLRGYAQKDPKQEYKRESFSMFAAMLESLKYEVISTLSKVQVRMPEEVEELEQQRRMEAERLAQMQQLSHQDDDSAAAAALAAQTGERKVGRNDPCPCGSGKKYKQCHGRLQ
Sequence of Chromo domain-containing protein 1 (Saccharomyces cerevisiae (strain ATCC 204508 / S288c) (Baker's yeast)) (P32657 whole entry, the tested form may be a part): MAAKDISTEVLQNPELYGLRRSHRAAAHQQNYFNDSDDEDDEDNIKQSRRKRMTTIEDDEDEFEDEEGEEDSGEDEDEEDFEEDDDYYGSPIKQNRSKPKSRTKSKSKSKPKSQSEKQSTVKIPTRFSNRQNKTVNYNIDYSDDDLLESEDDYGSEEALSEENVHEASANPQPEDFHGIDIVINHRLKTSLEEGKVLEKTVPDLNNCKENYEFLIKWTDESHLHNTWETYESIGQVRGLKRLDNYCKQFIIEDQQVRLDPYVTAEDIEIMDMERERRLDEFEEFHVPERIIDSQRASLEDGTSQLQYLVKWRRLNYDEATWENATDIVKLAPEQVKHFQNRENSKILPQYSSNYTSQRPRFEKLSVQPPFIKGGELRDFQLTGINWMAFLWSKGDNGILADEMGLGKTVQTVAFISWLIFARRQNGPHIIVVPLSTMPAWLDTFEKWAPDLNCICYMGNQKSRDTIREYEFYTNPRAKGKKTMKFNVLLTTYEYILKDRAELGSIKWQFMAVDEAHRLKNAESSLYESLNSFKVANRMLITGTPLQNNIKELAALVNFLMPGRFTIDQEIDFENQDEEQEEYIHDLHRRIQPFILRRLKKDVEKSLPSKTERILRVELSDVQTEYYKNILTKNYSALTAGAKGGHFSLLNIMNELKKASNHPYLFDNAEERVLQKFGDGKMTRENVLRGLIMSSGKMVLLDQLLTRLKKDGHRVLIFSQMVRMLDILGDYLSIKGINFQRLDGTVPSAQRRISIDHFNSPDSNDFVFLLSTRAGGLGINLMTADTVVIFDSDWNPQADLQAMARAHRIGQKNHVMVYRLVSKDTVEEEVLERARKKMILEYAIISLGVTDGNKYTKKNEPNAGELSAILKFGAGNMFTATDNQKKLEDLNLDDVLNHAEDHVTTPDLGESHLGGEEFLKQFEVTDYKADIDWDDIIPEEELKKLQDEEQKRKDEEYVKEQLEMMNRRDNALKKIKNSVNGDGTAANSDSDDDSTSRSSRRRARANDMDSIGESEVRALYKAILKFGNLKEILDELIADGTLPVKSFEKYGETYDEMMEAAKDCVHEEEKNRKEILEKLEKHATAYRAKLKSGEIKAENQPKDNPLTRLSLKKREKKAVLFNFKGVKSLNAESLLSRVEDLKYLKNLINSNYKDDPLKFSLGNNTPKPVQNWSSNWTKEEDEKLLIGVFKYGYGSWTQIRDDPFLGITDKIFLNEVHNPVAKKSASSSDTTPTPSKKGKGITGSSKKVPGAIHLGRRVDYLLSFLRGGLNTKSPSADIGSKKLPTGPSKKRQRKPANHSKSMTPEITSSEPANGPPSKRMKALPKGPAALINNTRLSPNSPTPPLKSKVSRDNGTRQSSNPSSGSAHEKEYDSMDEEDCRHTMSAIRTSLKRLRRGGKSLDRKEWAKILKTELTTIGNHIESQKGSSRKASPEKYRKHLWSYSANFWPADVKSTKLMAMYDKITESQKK

Turning to `COCc1nc2n(n1)CCCC2Nc1nc(C2CC2)ns1` (centres undefined), the Percent Effect in [1] is -2.6%; in assay [2], 5.33%; in [3] it was -1.82%; in [4], 23.5%; in [5], 2.82%; in assay [6], 16.1%. Also, the Percent Effect in assay [7] was 13.6%; in assay [8], -2.26%; in assay [9], 4.92%; in assay [10] it was 13.6%; in [11] it was -5.92%.
For the compound `CS(=O)(=O)N1CCC2(CN(C(=O)c3cccnc3)C2)C1`, the Percent Effect in assay [1] was -2.76%; in assay [2], 5.48%; in assay [3], -1.91%; in [4] it was 3.06%; in [5], -2.18%; in assay [6], -2.79%. The Percent Effect was 14.3% in assay [7]; 23.4% in [8]; 4.17% in assay [9]; 6.17% in [10]; -1.65% in [11].
As to `Cc1cnn(CCNCc2ccc(OCc3csc(C)n3)cc2)c1`, the Percent Effect in [1] was -7.35%; in assay [2], 0%; in [3] it was -1.8%; in [4], 8.64%; in assay [5] it was 10.2%; in assay [6] it was -1.04%. The Percent Effect was 8.54% in assay [7]; 11.2% in [8]; 3.83% in [9]; 11.1% in [10]; -5.91% in [11].
As to `COc1ccc(CN2CCOC3(CCCN(c4nnc(C)o4)C3)C2)cc1` (centres undefined), the Percent Effect in assay [1] was -4.63%; in assay [2] it was -2.74%; in assay [3], -4.05%; in assay [4], 6.97%; in [5], 5.75%; in assay [6], 2%. The Percent Effect in assay [7] is 10.4%; in assay [8], -9.72%; in assay [9], 4.17%; in assay [10], -1.24%; in assay [11], -4.74%.
With `CCc1cnc2c(c1Nc1ccc(OC)cc1)c(=O)n(C)c(=O)n2C`, the Percent Effect in [1] is -1.52%; in assay [2], 18.2%; in assay [3] it was 0.437%; in assay [4] it was -14.7%; in [5] it was 2.66%; in assay [6] it was -41.9%. In addition, the Percent Effect was 8.88% in assay [7]; 11.4% in assay [8]; 4.23% in assay [9]; 8.97% in assay [10]; -11.2% in [11].
As to `O=C1NC(c2ccccc2)=N[C@@]12CC[C@@H]1CN(CC3CCOCC3)C[C@@H]12`, the Percent Effect in [1] is -1.53%; in [2], 0%; in [3], 5.75%; in assay [4] it was -1.86%; in assay [5], -1.54%; in assay [6], -48.6%. For the same compound, the Percent Effect in assay [7] was 0.684%; in [8], -0.209%; in [9], -27.1%; in assay [10], -5%; in assay [11], -1.93%.
With `CN1CCOC(CNCc2coc(-c3ccccc3)n2)C1` (centres undefined), the Percent Effect was 0.225% in [1]; 12.7% in assay [2]; -7.36% in assay [3]; -10.7% in assay [4]; -5.57% in assay [5]; 7.22% in assay [6]. Further, the Percent Effect in assay [7] was 8.6%; in assay [8], 24.4%; in assay [9], 6.4%; in assay [10], 13.9%; in assay [11], -5.22%.
Regarding `O=C(c1ccsc1)N1C[C@@H]2C[C@@H](c3nnc(C4CC4)o3)O[C@@H]2C1`, the Percent Effect in assay [1] was -1.51%; in assay [2], 7.79%; in assay [3], 6.12%; in [4], 6.45%; in assay [5] it was -4.63%; in [6], 5.81%. Further, the Percent Effect in assay [7] is 3.31%; in assay [8], 15%; in assay [9] it was 1.06%; in [10] it was 3.85%; in assay [11], -4.38%.
For the compound `Cc1ccc(=O)n(CC2(O)CCN(Cc3ccsc3)CC2)n1`, the Percent Effect in assay [1] is 1.03%; in [2] it was 1.35%; in [3] it was 9.78%; in [4], -1.02%; in assay [5] it was -4.74%; in [6], 3.02%. Moreover, the Percent Effect in assay [7] was 12.9%; in assay [8] it was 2.32%; in assay [9], 7.53%; in [10] it was 9.09%; in assay [11] it was -6.08%.
